Screens from PubChem BioAssay.
GLP-1R agonist = GLP-1 receptor (human) agonism; 380,000 compounds, 0.007% hits; P43220; Potency, µM (titrated, usually from 45.6 µM), for the others: top-dose activation, actives largely listed as activators; HEK293 GLP-1R CRE-luciferase, luminescence, 4-6 h; cells express a hypersensitive GLP-1R form; note: % of control where 0% means no effect
TrxR1 substrate = rat thioredoxin reductase 1 substrate activity; AID 588456; O89049; 390,000 compounds, 0.01% hits; Potency, µM (top dose mostly 114 µM), inactives show top-dose activity change, negative = substrate turnover; purified TrxR1 substrate turnover, NADPH consumption readout; note: % is set by controls: 0 for no effect and ±100 for the full control effect; nearly all actives have a fitted effect of over 50% in size
Target sequence (O89049 whole entry, looked up): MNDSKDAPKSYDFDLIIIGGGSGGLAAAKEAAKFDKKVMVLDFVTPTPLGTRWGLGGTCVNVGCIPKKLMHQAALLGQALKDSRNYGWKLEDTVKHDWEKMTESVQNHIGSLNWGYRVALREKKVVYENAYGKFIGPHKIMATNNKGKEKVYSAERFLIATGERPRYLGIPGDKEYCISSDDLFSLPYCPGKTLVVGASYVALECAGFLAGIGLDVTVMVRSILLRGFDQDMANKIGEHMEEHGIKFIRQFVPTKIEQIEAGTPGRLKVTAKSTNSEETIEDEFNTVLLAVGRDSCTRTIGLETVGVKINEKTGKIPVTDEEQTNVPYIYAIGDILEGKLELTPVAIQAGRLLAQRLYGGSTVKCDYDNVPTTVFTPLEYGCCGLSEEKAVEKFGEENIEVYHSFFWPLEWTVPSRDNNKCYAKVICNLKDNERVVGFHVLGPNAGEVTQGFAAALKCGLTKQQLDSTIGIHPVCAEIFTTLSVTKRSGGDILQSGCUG
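Rat TrxR1, dispensed at 90 nM, was prereduced with 400 uM NADPH (final) for 5 min at ~22 deg C, then incubated with compound 15 min before 400 uM selenite. A first-read NADPH fluorescence drop versus no-compound background flagged substrates.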
HEK293 tox = cytotoxic in the GLP-1 receptor inverse agonist counter-screen | HEK293 cAMP-luciferase reporter cells, luminescence, 24 h | Potency, µM (titrated, usually from 38.3 µM), without a hit: at the highest dose activity change, negative = inhibition, hits mostly inhibitors | 410,000 compounds, 0.13% hits | AID 624418;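 note: loss of luciferase light is scored as toxicity; % is set by controls: 0 for no effect and ±100 for the full control effect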
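Quantitative HTS format, 1536 wells, 200 cells/uL seeded. Compounds: 23 nL, 24 h, 37 °C. Detection: luciferase reagent, luminescence at 12 min RT; decreased signal taken as cytotoxic.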
mIDH1 inhibitor = inhibitors of human mutant IDH1 R132H; O75874; IDH1-R132H enzyme, NADPH consumption, diaphorase/resazurin fluorescence; Potency, µM (series often up to 76.6 µM), for the others: top-dose activity change, negative = inhibition, most hits filed as inhibitors; 390,000 compounds, 0.093% hits; note: % is set by controls: 0 for no effect and ±100 for the full control effect; nearly all actives have a fitted effect of over 65% in size
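IDH1-R132H (0.5 ug/mL) preincubated 30 min with compound, then NADPH (0.016 mM) and alpha-KG (2 mM) added; 80 min at RT, pH 7.5. Remaining NADPH coupled via diaphorase/resazurin to fluorescence (540/590 nm); concentration-response curves normalized to no-enzyme control.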
GLP1R inv ag = acts as inverse agonist at human GLP-1 receptor | HEK293 GLP-1R CRE-luciferase, luminescence, 24 h; GLP-1R form is constitutively active | Potency, µM (highest dose often 38.3 µM), for inactives: top-dose activity change, negative = inhibition, usual class: inhibitors | 410,000 compounds, 1.6% hits; note: % is set by controls: 0 for no effect and ±100 for the full control effect; nearly all actives have a fitted effect of over 55% in size
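HEK293 cells stably co-expressing a cAMP-responsive luciferase reporter and constitutively active GLP-1R were seeded, incubated 12 h, then exposed to compounds for 24 h at 37 C. Luminescence was read 12 min after detection reagent; inverse agonists lower signal.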
TrxR1 inh = rat TrxR1 inhibition; O89049; recombinant rTrxR1, NADPH fluorescence consumption, selenite substrate; Potency, µM (highest dose often 114 µM), for inactives: top-dose activity change, negative = inhibition, usual class: inhibitors; 390,000 compounds, 1% hits; note: % is set by controls: 0 for no effect and ±100 for the full control effect; nearly all actives have a fitted effect of over 65% in size
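Rat TrxR1 (90 nM in the dispensed reagent) was pre-reduced with 400 uM NADPH for 5 min at room temperature, then incubated with compound for 15 min. After 400 uM selenite was added, NADPH fluorescence (Ex 340/Em 450 nm) was followed for 8 min.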
* hit, by the source's call; ? = inconclusive; / = no result shown; [ ] = remark or other dose. Rows were chosen to be rich in hits. Some 2.7% of all compounds tested hit in one or more screens of this group. Calls come from the whole dose curve; as a rule, active = well fitted curve in the direction sought with a large enough effect; inconclusive = small, poorly fitted or top-dose-only effect, or another doubt; inactive = no such curve, though single readings can be large; an effect the other way counts as inactive or inconclusive. Potency is the fitted concentration of half-maximal effect.

SMILES	GLP-1R agonist	TrxR1 substrate	HEK293 tox	mIDH1 inhibitor	GLP1R inv ag	TrxR1 inh
COc1ccc(NC(=O)c2c(NCc3cccc(F)c3)sc3c2CCC3)c(OC)c1	/	-4.5%[57.1 µM]	-6.0%	-15.8%	-20.5%	-13.4%[57.1 µM]
NC(Cc1ccc(Cl)cc1)c1csc(Nc2ccc(C(=O)c3ccccc3)cc2)n1 (configuration not stated)	-8.9%	/	1.8%	/	?	/
CCc1ccc(N2C(=O)C(Cl)=C(N3CCCCCC3)C2=O)cc1	10.8%	-4.7%	4.7%	8.9%	10µM*	1.4%
O=C(CN1CCN(c2ccc(Cl)cc2)CC1)Nc1ccc(F)c(F)c1	-11.5%	2.5%[57.1 µM]	5.5%	10.4%	2.82µM*	4.7%[57.1 µM]
CCc1ccc(C(C)NC(=S)NC2CCCCC2)cc1 (configuration not stated)	-3.1%	-0.8%	-25.6%	5.0%	?	14.7%
COc1ccc2ccccc2c1-c1sc(Nc2ccccc2)n[n+]1-c1ccc(F)cc1	-2.4%	6.6%[57.1 µM]	5.01µM*	18.6%	?	15.1%[57.1 µM]
Cc1ccc(-c2cnc3n2CCCCC3)cc1	-3.4%	2.1%	?	0.0%	?	10.1%
CCN(CC)c1nc2ccccc2c(N)c1-c1ccccc1	-0.7%	6.0%[57.1 µM]	-6.0%	6.3%	2.51µM*	5.7%[57.1 µM]
CC1CCN(CC(O)COC2CC(C)CCC2C(C)C)CC1 (configuration not stated)	-0.8%	1.0%	?	-4.0%	-21.7%	5.6%
CO/N=C(/CNC(=O)c1ccc(F)cc1)c1ccc(Cl)cc1	2.0%	-4.4%	2.7%	3.5%	8.91µM*	-9.7%
O=C(NC1CC(=O)N(c2ccc(F)cc2)C1)c1ccco1 (configuration not stated)	/	3.5%[57.1 µM]	-7.4%	3.5%	-3.1%	20.7%[57.1 µM]
OCCN(CCO)CC(O)COc1ccc(C23CC4CC(CC(C4)C2)C3)cc1 (configuration not stated)	?	-6.2%	?	1.7%	2.82µM*	-6.5%
Cc1ccc(CNC(=O)CCc2nc3cccnc3n2Cc2ccccc2)cc1	/	-4.1%	-3.6%	7.0%	6.1%	-0.4%
C/C(=N\NC(=O)C(C)n1nc(C)c([N+](=O)[O-])c1C)c1ccccc1O (configuration not stated)	1.4%	-12.5%	3.16µM*	3.1%	?	-2.4%
Cc1ccc(C(=O)Nc2nc(-c3ccco3)c(-c3ccco3)s2)o1	-21.5%	-7.4%	8.6%	-3.3%	-7.8%	25.1µM*
COc1ccc(S(=O)(=O)NCCc2nnc3ccc(SCC(=O)Nc4ccc(C(F)(F)F)cc4)nn23)cc1	/	-3.4%	-2.5%	-17.7%	-4.3%	11.4%
O=C1CC(c2ccccc2)Sc2ccccc2N1Cc1ccccc1F (configuration not stated)	-1.5%	6.4%	-7.0%	9.2%	10µM*	27.2%
O=C(NNc1ncnc2c1cnn2-c1ccccc1)c1cccc(Cl)c1	/	3.8%[57.1 µM]	1.2%	8.2%	6.1%	30.9%[57.1 µM]
c1ccc(-c2onc(-c3ccco3)c2-c2ccc3c(c2)OCO3)cc1	13.7%	8.2%	11.6%	6.6%	-4.1%	50.1µM*
CCOC(=O)c1ccccc1NC(=O)c1cnc(N2CCOCC2)c2ccccc12	/	6.4%[57.1 µM]	2.7%	0.0%	0.3%	15.2%[57.1 µM]
O=S(=O)(NCC(c1ccco1)N1CCCCC1)c1ccccc1C(F)(F)F (configuration not stated)	-9.0%	?	-2.1%	-7.9%	10µM*	5.1%
CCn1ncc(Br)c1C(=O)Nc1cccc(F)c1	-3.5%	-6.7%	4.8%	6.2%	4.8%	-0.4%
O=c1[nH]c(=O)n(C(c2ccccc2)(c2ccccc2)c2ccccc2)cc1N(CCO)CCO	-1.2%	9.9%[57.1 µM]	7.5%	3.0%	10µM*	6.7%[11.4 µM]
Cc1cc(/C=C2\C=Cc3ccccc32)ccc1N(C)C	/	-0.5%	/	/	/	39.9%[0.0914 µM]
O=C(/C=C/c1cn(CC(O)CN2CCCCCC2)c2ccccc12)c1ccc(Br)cc1 (configuration not stated)	-19.0%	-3.5%	103.8%	9.5%	?	?
SMILES	GLP-1R agonist	TrxR1 substrate	HEK293 tox	mIDH1 inhibitor	GLP1R inv ag	TrxR1 inh
CC1c2[nH]c3ccccc3c2CCN1C(=O)Nc1ccccc1 (configuration not stated)	-16.1%	7.7%[57.1 µM]	7.2%	1.1%	?	10.5%[57.1 µM]
CCc1ccc(OCc2ccc(C(=O)O)o2)cc1	-5.8%	6.4%	17.2%	-2.2%	3.98µM*	-25.9%
CC1CCC(C(C)C)C(OCC(O)CNC(C)(C)C)C1 (configuration not stated)	11.5%	-2.9%	-14.9%	-6.6%	11.2µM*	-3.7%
CN=C1c2cc3cc(OC)ccc3n2CCN1Cc1ccccc1	9.7%	3.7%	-15.0%	7.1%	5.01µM*	19.3%
COc1ccccc1N=Nc1ccc(O)c2ncccc12	-9.9%	-6.5%[57.1 µM]	1.26µM*	-4.9%	?	?
c1csc(C2C3=C(Nc4ncnn42)c2ccccc2OC3)c1 (configuration not stated)	2.2%	18.2%	82.5%	4.8%	-7.6%	79.4µM*
O=C1C(Cl)=C(Nc2ccccc2)C(=O)c2ccccc21	1.4%	-10.0%	?	-4.1%	-21.7%	0.631µM*
COC(=O)c1ccc(-c2nc3ccccc3[nH]2)cc1	-8.6%	926.2%	-7.1%	-2.0%	?	56.2µM*
CC1CN(Cc2ccccc2)C(=O)N(c2ccccc2)C1=O (configuration not stated)	-2.7%	-2.5%	-9.9%	-0.3%	2.4%	4.1%
Cc1ccc(NC(=O)C2CCN(S(=O)(=O)c3cccs3)CC2)cc1C	-8.8%	-2.2%	3.2%	0.2%	8.91µM*	22.1%
CC(=O)n1cc(CO)c2ccccc21	3.5%	-4.2%	9.4%	-7.6%	5.8%	8.7%
Cc1ccc(N/N=C(\C#N)C(N)=S)cc1C	7.5%	-3.3%[57.1 µM]	?	2.4%	0.282µM*	-21.3%
CC(C)NC(=S)NN(c1ccccc1)c1ccccc1	-3.1%	-5.3%	-18.7%	4.4%	11.2µM*	-4.2%
CCOC(=O)c1[nH]c(C)c(CCC(=O)Nc2ccccc2OCC)c1C	/	-4.0%[57.1 µM]	-4.9%	3.0%	-18.9%	8.3%[57.1 µM]
CCCCOP(=O)(OCCCC)C(Nc1ccccc1)c1ccc2c(c1)OCO2 (configuration not stated)	-31.8%	-19.5%	-8.2%	6.5%	7.94µM*	-12.7%
FC(F)Sc1ccc(NC(=S)NC(c2ccccc2)c2ccccc2)cc1	-5.0%	-4.8%[11.4 µM]	?	1.3%	3.98µM*	-19.0%[11.4 µM]
N#Cc1ccc(-c2ccco2)nc1SCc1ccccc1	9.2%	24.4%	-1.2%	5.1%	-14.8%	?
